Source: PubChem BioAssay
Activity calls are given as the source filed them.

How the values were obtained:
[1] = system: XIP peptide (Xip251-270) binding; experiment: XIP fragment 251-270 binding compounds – biochemical, small-molecule microarray, fluorescence 635/667 nm, 0.1 µg/mL protein, primary screen (AID 1182); conditions: fluorescent protein binding, 635 nm, higher = more signal, called active from +8 up or from −8 down
XIP peptide (Xip251-270) = experiment: compounds binding XIP fragment 251-270 – biochemical, small-molecule microarray, fluorescence 635/667 nm, 0.5 µg/mL protein, primary screen (AID 1183); conditions: fluorescence 635 nm, higher = more signal
[2] = blood-stage malaria parasite viability loss – strain 3D7, DAPI fluorescence, 100 nL, primary screen (AID 1184);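 also: parasites grown inside human red blood cells in medium with human serum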; conditions: P. falciparum 3D7 growth, 3 d, higher = more signal
[3] = target: Homeobox protein Hox-A13 (Mus musculus) (UniProt Q62424); experiment: disruptors of Hoxa13 oligonucleotide interaction – biochemical, fluorescence polarization, labeled oligonucleotide, primary screen (AID 1185); conditions: Hoxa13:DNA binding, 15 min, higher = more signal, called active from +8 up or from −8 down
Chain of Homeobox protein Hox-A13 (Mus musculus) (Q62424 whole entry, looked up): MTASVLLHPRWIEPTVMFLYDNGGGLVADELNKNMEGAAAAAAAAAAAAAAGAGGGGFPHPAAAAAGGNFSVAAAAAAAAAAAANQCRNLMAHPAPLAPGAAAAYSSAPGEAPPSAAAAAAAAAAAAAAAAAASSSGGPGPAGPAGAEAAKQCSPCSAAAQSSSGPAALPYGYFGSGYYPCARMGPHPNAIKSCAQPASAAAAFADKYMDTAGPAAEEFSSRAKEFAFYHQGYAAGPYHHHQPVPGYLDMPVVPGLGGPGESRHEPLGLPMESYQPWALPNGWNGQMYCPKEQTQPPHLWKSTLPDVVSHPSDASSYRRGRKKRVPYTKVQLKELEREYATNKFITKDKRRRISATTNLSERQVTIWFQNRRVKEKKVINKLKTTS

Structure (SMILES)	composite z-score [1]	composite z-score (XIP peptide (Xip251-270))	z-score [2]	z-score [3]
COc1ccc(COC(=O)NN=C2C[C@@H](O)[C@@H](O)[C@@H]3[C@@H]4C(=O)N(C(C)(C)C)C(=O)[C@@H]4CC[C@@H]23)cc1	0.457 (inactive)	0.48	0.553	-1.64 (inactive)
C=C(C)C(=O)OC[C@H]1CN2[C@@H](CC[C@@H](C)[C@@H]2c2ccc(Br)cc2)C(=O)O1	0.414 (inactive)	-0.102	1.05	-2.2 (inactive)
CC(CCN1CCCCc2nc(C)c(C)cc21)=NO[C@@H](C)c1cc(-c2c(C)cc(C)cc2C)no1	0.107 (inactive)	0.0399	-0.143	-2.25 (inactive)
CCOC(=O)CCN1C(=O)[C@H]2[C@H]3[C@H](O)[C@H](O)CC(=NO[C@@H]4O[C@H](CO)[C@@H](O)[C@H](O)[C@H]4O)[C@@H]3CC[C@H]2C1=O	0.557 (inactive)	0.632	0.434	0.142 (inactive)
CC(C)=NOC[C@@H](O)[C@H]1O[C@@H]2OC(C)(C)O[C@@H]2[C@H]1O	0.524 (inactive)	-0.122	0.292	0.483 (inactive)
COc1ccc(O[C@H]2C=C[C@@H](c3ccccc3)O[C@@H]2CON=C2c3cc(OC)ccc3O[C@H](c3cccc(OC)c3)[C@H]2O)cc1	-0.167 (inactive)	-0.338	0.106	1.67 (inactive)
O=C1CCCC=C1C(O)C1CCCCC1 (centres undefined)	-0.459 (inactive)	-0.11	0.247	-0.0768 (inactive)
COC(=O)[C@H](C)NC(=O)CCC1CC(OC(=O)NCc2ccc3c(c2)OCO3)CC2(CCCC(COC(=O)NCCc3ccc(Cl)cc3)O2)O1 (some centres undefined)	0.0239 (inactive)	0.375	-1.97	-5.07 (inactive)
C[C@]12CCC3c4ccc(OCC5CO5)cc4CCC3C1CC[C@@H]2O (some centres undefined)	0.504 (inactive)	0.0249	0.0788	-2.47 (inactive)
CC(=O)OC[C@H]1O[C@H](CC=NO[C@@H](C)c2cn([C@H](CO)Cc3ccccc3)nn2)C=C[C@@H]1OC(C)=O	-0.0018 (inactive)	0.361	-1.13	-0.583 (inactive)
COC(=O)CC=C[C@@H](C)[C@@H](C=NOC(C)CN1CCCc2nc(C)c(C)cc21)NS(=O)(=O)c1ccc(C)cc1 (some centres undefined)	0.364 (inactive)	0.624	0.135	-7.74 (inactive)
CCOC(=O)NN=C1C[C@@H](O)[C@@H](O)[C@@H]2[C@@H]3C(=O)N(C[C@@H]4CCCO4)C(=O)[C@@H]3CC[C@H]12	0.0272 (inactive)	0.0356	0.379	0.0129 (inactive)
COc1cccc([C@H]2Oc3ccc(OC)cc3C(=NO[C@@H](C)c3cc(-c4c(C)cc(C)cc4C)no3)[C@@H]2O)c1	-0.294 (inactive)	0.0817	-0.24	0.621 (inactive)
CO[C@@H](C(C)C)[C@@H](C)C1OC(=O)CC1O (some centres undefined)	0.51 (inactive)	0.129	-1.69	0.186 (inactive)
COc1cccc([C@H](O)Cn2cc(-c3ccc(CON=C(C)C)cc3)nn2)c1	0.218 (inactive)	-0.851	-1.11	-4.2 (inactive)
CON=C1c2cc(OC)ccc2O[C@H](c2cccc(OC)c2)[C@H]1O	0.906 (inactive)	0.464	0.924	-0.365 (inactive)
